An excerpt weighted towards active compounds, which were near 15% of everything screened.
Pf growth 96h: Primary qHTS for delayed death inhibitors of the malarial parasite plastid, 96 hour incubation; P. falciparum luciferase reporter growth, 96 h; Potency, µM (titrated, usually from 28.7 µM), inactives show at the top dose activity change, negative = inhibition, actives largely listed as inhibitors; 320,000 tested, 6.9% active; also: potency is read from the fitted curve at half-maximal effect; % is scaled to controls: 0 for no effect and ±100 for the full control effect
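96 h incubation, 37 C, 5% CO2, of luciferase-reporter P. falciparum-infected RBCs (2% hematocrit, 0.05% parasitemia final) with test compounds; endpoint luminescence.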
Sm TGR inh: qHTS Assay for the Inhibitors of Schistosoma Mansoni Peroxiredoxins | purified TGR, DTNB reduction, TNB absorbance 405 nm | 360,000 tested, 3% active | Potency, µM (titrated, usually from 114 µM), without a hit: at the top dose activity change, negative = inhibition, usual class: inhibitors; also: potency is read from the fitted curve at half-maximal effect; % is scaled to controls: 0 for no effect and ±100 for the full control effect; nearly all actives have a fitted effect of over 60% in size
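Kinetic colorimetric format: TGR-catalysed, NADPH-driven DTNB reduction monitored via TNB absorbance. Enzyme dispensed at 20 nM; compound exposure 15 min at room temperature before reaction start.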
HCMV antiviral: qHTS Assay for inhibitors of the human cytomegalovirus (HCMV). HFF cells, HCMV-luciferase reporter, 72 h; hits give low values. activity change, negative = inhibition, % at 57.5 µM. 410,000 tested, 4.5% active; in the data active = activity change below about -60%; inconclusive = no clear call, values can overlap the other calls; inactive = above about -39%; also: % is scaled to controls: 0 for no effect and ±100 for the full control effect
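Two compound doses tested in HFFs infected with HCMV-luciferase, MOI 1 PFU/cell, 72 h at 37C. Lysate luminescence read with OneGlo; data normalized against buffer-only and 10uM Salinomycin inhibitor controls.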
SARS PLpro yeast: qHTS of Yeast-based Assay for SARS-CoV PLP; S. cerevisiae expressing SARS-CoV PLpro, growth rescue; Potency, µM (highest dose often 32.9 µM), for the others: top-dose activity, positive = growth rescue, most hits filed as activators; 330,000 tested, 0.19% active; AID 485353, 2010; calls by dose curve; also: potency is read from the fitted curve at half-maximal effect; 0% is about no effect; nearly all actives have a fitted effect of over 55% in size
Pf growth 48h: Primary qHTS for delayed death inhibitors of the malarial parasite plastid, 48 hour incubation. P. falciparum luciferase growth in erythrocytes, 48 h. Potency, µM (highest dose often 28.7 µM), inactives show top-dose activity change, negative = inhibition, most hits filed as inhibitors. 310,000 tested, 5.9% active. AID 504832, 2011; also: potency is read from the fitted curve at half-maximal effect; % is scaled to controls: 0 for no effect and ±100 for the full control effect
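A one-generation exposure of luciferase-tagged malaria parasites in RPMI 1640/Albumax erythrocyte culture, 37 C and 5% CO2. Inhibition is inferred from decreased luminescence after adding detection reagent.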
HCV inh: qHTS Assay for Inhibitors of Hepatitis C Virus (HCV); Huh7.5.1 HCVcc-Cre infection, luciferase reporter, 44 h; Potency, µM (doses to about 41.8 µM), inactives show at the highest dose activity change, negative = inhibition, hits mostly inhibitors; 340,000 tested, 3.4% active; AID 651820, 2012; also: potency is read from the fitted curve at half-maximal effect; % is scaled to controls: 0 for no effect and ±100 for the full control effect
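After 44 h co-culture of compound, cells and HCVcc-Cre (~0.5 moi), substrate is added for 15 min at room temperature and luciferase measured over 15 sec. Cells were seeded at 1,000/well and pre-cultured 4 h.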
* marks the source's active call; other numbers are inactive results; u = inconclusive; x = no result given; [ ] = dose if it differs, or a comment. Unless noted, calls follow the shape of the dose curve; as a rule, active = well fitted curve in the direction sought with a large enough effect; inconclusive = small, poorly fitted or top-dose-only effect, or another doubt; inactive = no such curve, though single readings can be large; an effect the other way counts as inactive or inconclusive.

SMILES	Pf growth 96h	Sm TGR inh	HCMV antiviral	SARS PLpro yeast	Pf growth 48h	HCV inh
CCc1ccccc1NC(=O)CN(C)Cc1c(O)ccc2ccccc12	20.3%	0.708µM*	-23.0	-3.9%	20.0%	-1.0%
O=C(Nc1ccc2ccccc2c1)OC1CCS(=O)(=O)C1 (centres undefined)	x	x	86.0	x	x	x
CCCOc1ccc(C2C(C(=O)c3ccco3)=C(O)C(=O)N2CCN2CCOCC2)cc1OC (centres undefined)	21.6%	39.8µM*	x	-1.0%	42.5%	x
CCOC(=O)c1c(NC(=O)COc2cccc3c2CCN(C)C3=O)sc2c1CCC2	13.1µM*	u	-62.6*	-5.7%	u	-3.6%
CCOC(=O)CC(=O)CSc1nc2ccccc2c(=O)n1-c1ccc(C(=O)N2CCOCC2)cc1	x	-22.2%	-17.7	6.0%	1.65µM*	x
Cc1ccc(Cl)cc1N1CCN(c2nc3ccccc3c3nc(-c4cccnc4)nn23)CC1	x	-3.4%	11.3	x	x	x
CCOC(=O)c1c(-c2ccc(OC)cc2)oc2ccc(OC(=O)N(C)C)cc12	u	6.3%	-20.6	-14.5%	u	0.316µM*
CSc1nnc2c3cc(C)ccc3n(Cc3ccccc3)c2n1	x	u	4.6	2.8%	-11.5%	-27.9%
Oc1ccc(N2CCN(C(=S)NCCc3ccccc3)CC2)cc1	138.8%	-18.9%	-70.1*	-25.8%	u	u
COc1ccc(C2=CC(c3sccc3C)n3nnnc3N2)cc1 (centres undefined)	52.4%	35.5µM*	65.0	-2.2%	158.9%	u
CS(=O)(=O)N1CCN(c2ccc(C(=O)NC34CC5CC(CC(C5)C3)C4)cc2[N+](=O)[O-])CC1	u	-13.3%	-16.1	3.0%	u	14.0%
CCOc1ccc(CNC(=O)c2c(C)nn(-c3ccc(F)cc3)c2-n2cccc2)cc1	x	8.6%	-13.3	x	x	x
Cc1ccc(C)c(NC(=O)Cn2c(=O)oc3cc(S(=O)(=O)NCc4ccccc4)ccc32)c1	x	-3.3%	-4.8	x	x	x
CN(C(=O)c1cc2nc(-c3ccc4c(c3)OCO4)cc(C(F)(F)F)n2n1)c1ccc(OC(F)(F)F)cc1	x	4.9%	2.3	x	x	x
Cc1cccc(S(=O)Cc2ccc(C(=O)N3CCOCC3)o2)c1 (centres undefined)	u	44.7µM*	17.0	-4.5%	4.5%	8.0%
CN1CCc2c(sc(NC(=O)c3ccc(S(=O)(=O)N4CCCC4)cc3)c2C(N)=O)C1	u	100µM*	-27.7	0.6%	u	-10.5%
COc1ccc(OC)c(-c2nnc3n2N=C(c2ccc(OC)c(OC4CCCC4)c2)CS3)c1	x	x	-88.1*	-4.3%	x	x
Cc1ccc(C)c(OCc2nc3ccc(S(=O)(=O)Nc4c(C)n(C)n(-c5ccccc5)c4=O)cc3[nH]2)c1	5.22µM*	8.1%	-25.5	0.4%	11.7µM*	5.9%
CC(C)CC1C(C#N)=C(N)OC2=C1C(=O)CC(c1ccccc1)C2 (centres undefined)	-23.4%	0.5%	-0.1	2.3%	u	16.4%
COc1ccccc1-c1c(C)nn2c(C)cc(C)nc12	13.1µM*	3.5%	-38.6	-4.7%	-7.9%	-6.4%
C[n+]1c(-c2ccccc2)cc(CCCCc2cc(-c3ccccc3)[n+](C)c(-c3ccccc3)c2)cc1-c1ccccc1	0.928µM*	-30.5%	-97.5*	-1.3%	13.1µM*	u
CCOc1cc(C=O)cc(N=Nc2cccc([N+](=O)[O-])c2)c1O	u	u	34.0	-17.6%	5.8%	14.9%
Cc1c(C(=O)NNc2cc(=O)n(C)c(=O)n2C)cccc1[N+](=O)[O-]	6.4%	12.2%	8.0	0.7%	-23.6%	11.0%
O=C(CCC1CCCC1)N[C@@H](Cc1ccc(O)cc1)C(=O)O	0.0%	27.2%	6.8	-0.6%	53.0%	-6.6%
Cc1cnc(C(=O)Nc2nnc(SCc3c(Cl)cccc3Cl)s2)cn1	2.94µM*	1.3%	12.7	6.8%	2.62µM*	u
SMILES	Pf growth 96h	Sm TGR inh	HCMV antiviral	SARS PLpro yeast	Pf growth 48h	HCV inh
COc1ccccc1N1CCN(S(=O)(=O)c2c(C)sc3ncn(CC(=O)N(C)c4ccc(C(C)C)cc4)c(=O)c23)CC1	x	4.5%	-6.7	x	x	x
COc1cccc(NC(=S)NCCC(c2ccccc2)c2ccccc2)c1	u	38.7%	-17.3	27.5%	u	u
O=C(Nc1c(C(=O)N2CCN(c3ccccc3F)CC2)oc2ccccc12)c1cccc(F)c1	x	13.7%	-15.8	x	x	x
Cc1cccc(NC(=O)c2ccc(C)c(S(=O)(=O)N3CCOCC3)c2)n1	x	x	21.8	x	x	-4.0%
Cc1[nH]c(-c2ccc(F)cc2)cc1C(=O)N1CCN(c2ccccc2)CC1	20.0%	-5.8%	-3.0	-1.0%	0.0%	u
COc1ccc(-c2cc3nc4c(c(N5CCC6(CC5)OCCO6)n3n2)CCC4)cc1	255.9%	15.8%	-10.8	-1.6%	u	u
COC(=O)[C@]1(C)N[C@H](CN(C)C(=O)Nc2ccc(C)cc2)[C@@H]2C(=O)N(Cc3ccccc3)C(=O)[C@@H]21	x	x	25.3	2.8%	x	2.82µM*
OC1(c2cccc(C(F)(F)F)c2)CCN(c2ncnc3c2[nH]c2ccccc23)CC1	69.3%	2.7%	-8.7	1.6%	38.1%	u
Cc1oc(C(C)(C)C)cc1C(N)=O	-8.0%	-30.8%	-15.4	-0.7%	u	10.5%
CN[C@H]1C[C@H]2c3cc(-c4ccccc4)ccc3CCN2C(=O)[C@H]1[C@H](C)O	x	x	-4.5	x	x	x
O=C(CCSCCC(=O)NCc1cccs1)NCc1cccs1	0.5%	39.8µM*	-27.4	-1.0%	4.2%	1.0%
CC(NC(=O)c1nn(C)c2c1CSc1ccccc1-2)c1ccccc1 (centres undefined)	x	-5.3%	36.9	x	x	x
COc1ccc(COc2cc(-c3cccc(OC)c3)nc3ccc(NC(=O)c4ccc(Cl)cc4)cc23)cc1	3.7µM*	-8.6%	4.4	4.3%	2.08µM*	6.1%[8.37 µM]
O=C1[C@H]2[C@@H](c3ccc(F)cc3)N3C(=O)N(c4cccc(Br)c4)C(=O)[C@@]3(Cc3ccc(Cl)cc3)[C@H]2C(=O)N1C1CCCCC1	3.29µM*	8.3%	-19.9	1.7%	2.94µM*	6.4%
Cn1c(CO)cnc1S(=O)(=O)Cc1ccc([N+](=O)[O-])cc1	u	28.2µM*	17.5	2.8%	-4.7%	u
O=C(NC(=S)NCCc1ccccc1)c1cccc(Cl)c1	7.3%	39.8µM*	-19.2	0.1%	8.6%	16.9%
COC(=O)c1ccc(NC(=O)CC2C(=O)N(c3ccc(F)cc3)C(=O)N2Cc2ccc(OC)cc2)cc1 (centres undefined)	x	11.9%	-32.1	x	x	x

Source: PubChem BioAssay
